About 83,000 compounds went through this panel and 20% of them were active in at least one assay; those are over-represented in the sample as a whole.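 Compound tested at a single concentration for 48 hours in 96-well plates; a percent growth value below 10 was scored as active.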 Values without a mark were called inactive.

In this test the test system is LOX IMVI melanoma. As to the kind of experiment: NCI-60 one-dose screen, 48 h (100 = growth as untreated, 0 = no growth, -100 = all killed). Conditions: 10 µM.
Take `Cn1/c(=N\N=C\c2ccccc2OCCO)sc2ccccc21`: the growth was 100%.

Regarding `C=C1C(=O)C2CCC1C2` (centres undefined), the growth was 106%.

Regarding `CC(C)C(C)(C)C(=O)C(C)(C)C(C)(C)C`, the growth was 93.3%.

As for `Cc1ccc(OC(=O)c2ccccc2)cc1`, the growth was 105%.

In the case of `CCOC(=O)c1cc(Cl)c(O)c(Cl)c1`, the growth is 102%.

On to `C[n+]1cc2cc3c(cc2c2ccccc21)OCO3`, for which the growth was 63.2%.

`Cc1ccc(Cc2ccc(C)cc2)cc1`: the growth is 99.4%.

For the compound `C=C1C(=O)C2CCN1CC2`, the growth was 98.9%.

Turning to `N#CC1(O)CCCCC1`, the growth was 91.7%.

In the case of `CCOC(=O)CO`, the growth was 107%.

For `CCOC(=O)N[C@H]1CCc2cc(OC)c(OC)c(OC)c2-c2ccc(SC)c(=O)cc21`, the growth is 22.4%.

On to `CC1CCC(C)(C)c2ccccc21` (centres undefined), for which the growth was 98.6%.

For `O=C1C=Cc2ccccc2/C1=C/c1[nH]c(=O)[nH]c1O`, the growth was 48.8%.

In the case of `CCN(CC)CCCC(C)NC(=S)N/N=C(\C)c1ccccn1` (centres undefined), the growth is 39.3%.

With `Cn1c(=O)c2[nH]c(CC(=O)O)nc2n(C)c1=O`, the growth was 101%.

Turning to `Cc1ccc(/C=N/NC(N)=S)s1`, the growth is 101%.

For `CCNC(=O)Oc1ccc[nH]c1=O`, the growth was 99.1%.

For `Cc1ccc(C)c(CCO)c1`, the growth is 100%.

With `O=C(OCC1CCCO1)c1ccc([N+](=O)[O-])cc1` (centres undefined), the growth was 104%.

For the compound `COC1OC(C(COC(C)=O)OC(C)=O)C(OC(C)=O)C(OC(C)=O)C1OC(C)=O` (centres undefined), the growth is 103%.

For the compound `NC(=O)c1cc2c3ccccc3ccn2c1-c1ccccc1`, the growth is 20%.

As for `Clc1ccc(/C=C/c2ccccn2)cc1`, the growth was 98.6%.

Regarding `CC(=O)c1cccc(N(C)S(=O)(=O)c2ccc(C)cc2)c1`, the growth was 82.3%.

For `O=S(=O)(O)C(C(I)I)S(=O)(=O)O`, the growth was 101%.

Turning to `Clc1ccc(-c2noc(/C=C\c3ccccc3)n2)cc1`, the growth is 97.5%.

As to `BrCc1cccc(C[P+](c2ccccc2)(c2ccccc2)c2ccccc2)c1`, the growth is 40.2%.

In the case of `CCCC(OC(C)=O)c1ccc2c(c1)OCO2` (centres undefined), the growth was 103%.

As for `CC(=O)Nc1ccc(C(=O)c2ccc(S(=O)(=O)Nc3ccccc3)cc2)cc1`, the growth is 91.6%.

As for `O=C1NC(=O)/C(=C\c2ccncc2)N1`, the growth is 100%.

For the origin of these results see PubChem BioAssay (NCI).
